Data on 42 compounds can be found in PubChem BioAssay AID602428 (Sanford-Burnham Center for Chemical Genomics, 2012).

For orientation: inhibition means the drop in the measured response relative to a control, in per cent.

About 980 (39%) of roughly 2,500 compounds were called active. Not all results are given here. A number with no mark means an inactive call.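 Rule for the calls: active = mean inhibition at 5 µM reaching about 45% (limit read from the data); inactive = the rest.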

This assay can be described thus: Gli-SUFU pathway antagonists, confirmation, single concentration, luciferase luminescence, Sufu-KO-LIGHT cells (AID 602428).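 Note: plate controls were DMSO-treated cells for no effect and wells lacking cells for full effect.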 As to conditions: Gli luciferase reporter, at 5 µM, stronger effect = higher value. (Reporter assays use an easily measured gene product as a stand-in for the process of interest.)
For `C/C(=N\NC(=O)Cc1ccc(Cl)cc1)c1ccccn1`, the inhibition was 86.9% (active). The figure for `CCOc1cccc(/C=N/NC(=S)NCCN2CCOCC2)c1O` is 24.5%. For `O=C(O)c1ccc(N/N=C/c2ccc3ncccc3c2)cc1` the value was 61.1% (active). The figure for `CCN(CC)CCNC(=O)c1ccc(NC(=O)c2cc(-c3ccncc3)nc3ccccc23)cc1` is 23%; for `COc1ccccc1/C=C/CN1CCC(CO)(Cc2ccccc2)CC1` it is 12.3%; for `Cc1ccc(S(=O)(=O)N(Cc2cc3ccccc3[nH]c2=O)CC2CCCO2)cc1` (configuration not stated) it is 21.7%.

As for `C=CCC1(CC=C)CCCN1C(=O)c1cc(COc2ccc(-n3cncn3)cc2)on1`, the inhibition was 78.5% (active).

On to `O=C(C[C@H]1C/C=C\C[C@@H](NC(=O)OCC2c3ccccc3-c3ccccc32)C(=O)O[C@@H](c2ccccc2)CNC1=O)N[C@H](CO)Cc1ccccc1`, for which the inhibition is 57.2% (active). As for `CCC(Cc1ccccc1)NC(=O)C1CCCCC1` (configuration not stated), the inhibition was 6.07%. The figure for `CC(=O)/C(=N\Nc1ccc(Cl)cc1Cl)Sc1cccc2cccnc12` is 57.7% (active); for `CC(C)Oc1ccc(/C=N/NC(=O)c2nnn(-c3nonc3N)c2CN(C)C2CCCCC2)cc1` it is 24.6%. For `CC(C)OCC(O)CN1CCN(C(c2ccccc2)c2ccccc2)CC1` (configuration not stated) the value was 10.4%. For `Cc1onc(-c2ccccc2)c1C(=O)Nc1ccccc1C#N` the value was 14.9%. Consider `CCNC(=S)N(CCN(CC)CC)Cc1cc2cc3c(cc2[nH]c1=O)OCO3`, for which the inhibition is 20.6%.

As to `CCN(CC(=O)Nc1cc(Cl)ccc1C)C(=O)CSCc1ccc(C)cc1`, the inhibition is 28.9%. For `COc1cc(C(=O)OC(C)C(=O)NCC2CCCCC2)cc(NC(=O)c2ccco2)c1OC` (configuration not stated), the inhibition was 13.1%. The figure for `COc1cc(C(=O)OC2CCOC2=O)c([N+](=O)[O-])cc1OC` (configuration not stated) is 7.05%. On to `COc1ccc(OC)c(Cc2cnc3nc(N)nc(N)c3c2C)c1`, for which the inhibition was 51.4% (active). The figure for `O=C(Nc1cccc(S(=O)(=O)Nc2ccc(Cl)cc2)c1)c1ccc2c(c1)OCCO2` is 37.7%; for `COc1ccc(OC)c(/C=N/NC(=O)c2ccc[n+](CC(=O)c3ccccc3)c2)c1` it is 13.3%; for `CC(C)C(=O)Nc1nnc(SCC(=O)N2C(C)CCCC2C)s1` (configuration not stated) it is 17.7%. For `CC(C)(C)c1ccc(Oc2ccc(N)cc2)cc1` the value was 80.1% (active); for `Cc1cc([N+](=O)[O-])c(-c2ccc(/C=N/n3cnnc3)o2)cc1Cl`, 15.1%. For `CCc1c(C)[nH]c(=S)c(C#N)c1C` the value was 25.3%; for `COc1ccc2c(C)cc3nnnn3c2c1`, 17.3%. Consider `COc1ccc(NS(=O)(=O)c2ccc(NC(C)=O)cc2)cc1OC`, for which the inhibition was 51.5% (active). For `C/C(=N\Nc1ccc(Cl)nn1)c1ccccc1O` the value was 47.1% (active); for `CCN(CC)S(=O)(=O)c1ccc(Cl)c(C(=O)NC(C)C(c2cccs2)N2CCCC2)c1` (configuration not stated), 15.2%; for `O=C1/C(=C/c2ccc(F)cc2)SC(=S)N1NS(=O)(=O)c1ccccc1`, 15.2%. Consider `NS(=O)(=O)c1ccc(CCNC(=O)CCCn2c(SCC(=O)N3CCCC3)nc3ccsc3c2=O)cc1`, for which the inhibition was 8.32%.

As to `COc1ccccc1N1CCN(Cc2cc(OC)c3c(c2)OCO3)CC1`, the inhibition is 14.2%.

For the compound `COc1ccc(NS(=O)(=O)c2ccc(N3CCN(CCO)CC3)c([N+](=O)[O-])c2)cc1`, the inhibition is 45.5% (active).

In the case of `CCOC(=O)c1cnc(-n2nc(C)cc2C)nc1NNc1cc(C)nc(-c2ccccc2)n1`, the inhibition is 53.6% (active). For `CC1(C)Cc2ccccc2/C(=C/C(=O)c2ccccc2)N1` the value was 27.6%; for `CN1C(CC(=O)Nc2ccc(Br)cc2)c2ccccc2CC1(C)C` (configuration not stated), 11.3%. The figure for `CCN1/C(=C/C(=S)Nc2ccccc2)Sc2ccccc21` is 9.5%; for `COc1ccc(Cc2nnc(N/N=C/c3ccccc3O)[nH]c2=O)cc1OC` it is 73.7% (active); for `CC1(C)CC2CC(C)(CN2c2ncnc3ccc(Br)cc23)C1` (configuration not stated) it is 41.5%. For `CCC1CCCCN1CCCNC(=O)Cn1nc(-c2ccccc2)ccc1=O` (configuration not stated) the value was 13.3%; for `Cc1cc2[nH]ncc2cc1NC(=S)NC(=O)c1ccccc1`, 6.93%. `CCn1c(SCc2ccccc2)nc2cc(OC)c(OC)cc2c1=O`: the inhibition is 25.4%. Regarding `CCCOc1ccccc1C1CC(=O)Nc2cc3c(cc21)OCO3` (configuration not stated), the inhibition is 52.9% (active).
